Laboratory results reported in PubChem BioAssay (NCI).
About 83,000 compounds went through this panel and 20% of them were active in at least one assay; those are over-represented in the sample as a whole.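 Plates (96-well) were seeded with cells, treated with compound at one concentration, and incubated for 48 hours before percent growth was determined.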 Unmarked numbers belong to inactive results. Active and inactive are the calls of the source.

Each molecule was assayed on A549/ATCC NSCLC (assay: NCI-60 one-dose screen, 48 h (100 = growth as untreated, 0 = no growth, -100 = all killed)). Conditions: 10 µM unless noted.
Protocol: Growth inhibition of the A549/ATCC human Non-Small Cell Lung tumor cell line is measured as a screen for anti-cancer activity. Cells are grown in 96 well plates and exposed to the test compound for 48 hours. Compounds are tested at a single concentration, which is 10^-5 M for most compounds. The reported endpoint is percent growth (GI% or GIPRCNT), where numbers from 0 - 100% represent growth inhibition, and numbers from -100% - 0 represent cell death. For example, a value of 40 represents 60% growth inhibition. A value of 0 means no net growth occurred over the course of the experiment. A value of -40 indicates 40% of cells at the beginning of the experiment died by the end of the experiment. A value of -100 means all cells are dead at the end of the experiment.
NCI-60 Human Tumor Cell Lines Screen was performed using the standard one-dose NCI protocol, which is described in more detail at https://dtp.cancer.gov/discovery_development/nci-60/default.htm.
Compounds with GIPRCNT values below 10 were considered active. Activity score was based on GIPRCNT using the following formula: […]
Score is 0 for GIPRCNT values of 100 or above, 50 for GIPRCNT values of 0, and 100 for GIPRCNT values of -100.

SMILES | growth
CS(=O)(=O)c1ncc(-c2ccccc2)cn1 | 94.2%
COC(=O)C(Cc1ccccc1)Nc1nc(NC(Cc2ccccc2)C(=O)OC)nc(N2CCOCC2)n1 (stereo not given) | 108%
O=C(c1ccc(O)cc1)[C@@H]1CN[C@@]2(C(=O)Nc3ccccc32)[C@H]1c1ccc(F)cc1 | 108%
C=C(C)[C@@H]1CC[C@]2(COP(=O)(OCC)OCC)CC[C@]3(C)[C@H](CC[C@@H]4[C@@]5(C)CCCNC(C)(C)[C@@H]5CC[C@]43C)[C@@H]12 | 36.3%
COc1cc(OC)c(S(N)(=O)=O)cc1C(=O)/C=C/c1ccc(Cl)cc1 | 6.83% (active)
Cn1cc(-c2nc(N)nnc2-c2c[nH]c3ccc(Br)cc23)c2cc(Br)ccc21 | 49.7%
O=S(=O)(NCCCNc1nccc(-c2[nH]c(-c3ccccc3)nc2-c2ccc(Cl)c(O)c2)n1)c1cccc2ccccc12 | 26.5%
Oc1ccc(CSc2nnc(-c3ccc(Cl)cc3)n2-c2ccccc2)c2cccnc12 | 26%
CCc1cccc2c3c(sc12)C(c1ccc(OC)cc1)C(C#N)=C(/N=C/c1ccc(Cl)cc1)O3 (stereo not given) | 41.5%
CCCCCc1ccc(S(=O)(=O)Nc2cccc(-c3csc(NCCN4CCN(C)CC4)n3)c2)cc1 | 72.6%
Clc1ccc(N/N=c2/oc3ccccc3cc2-c2cc3ccccc3[nH]2)cc1 | 76.2%
O=C(c1ccc(O)c(C(=O)N2Cc3ccc(OCCC[P+](c4ccccc4)(c4ccccc4)c4ccccc4)cc3C2)c1)N1Cc2cccc(F)c2C1 | 99.8%
CCC1=Cc2cc(OC)ccc2OC12C=Cc1cc(OC)ccc1O2 (stereo not given) | 26.5%
C#CCOc1ccc(/C=N\Nc2nc(-c3ccc(C)cc3)cs2)cc1OC | 88.6%
CCCn1cnc2c(c1=N)C(c1ccc(Cl)cc1)c1sc3c(CC)cccc3c1O2 (stereo not given) | 30.4%
CCCn1cnc2c(c1=N)C(c1ccc(OC)cc1)c1sc3c(CC)cccc3c1O2 (stereo not given) | 40.6%
Cc1cc(C)c2sc(=O)n(Cc3nnc(SCCC(=O)O)o3)c2n1 | 104%
CS(=O)(=O)Nc1cc(-c2ccc3ncc(C#N)c(NCc4ccccc4O)c3c2)cnc1Cl | 15.8%
COc1cc(-c2nc(SCCC(C)C)nc(NNC(=O)c3ccncc3)c2C#N)cc(OC)c1OC | 76.5%
COc1ccccc1-n1cc(C#N)c(N)c1C(=O)c1ccc(Br)cc1 | 78.6%

SMILES | growth
CNC(=O)c1cc(-c2ccc(NC(=S)Nc3cc(C(F)(F)F)cc(C(F)(F)F)c3)cc2)nc2cccnc12 | 88.3%
O=c1[nH]c(Sc2sc3ccc(Cl)cc3c2CBr)nc(=S)[nH]1 | 39.8%
COc1cccc(O)c1/C=C(/C)c1ccc2c(OC)cccc2[o+]1 | 107%
O=C(CSc1nnc(-c2ccc(Cl)cc2)n1-c1ccccc1)Nc1ccc(Br)cc1 | 4.69% (active)
CC(=O)N(C)C1CCc2c(sc(NC(=O)c3ccc(C(C)(C)C)cc3)c2C(N)=O)C1 (stereo not given) | 39.8%
CNC(=O)c1c(NC(=O)c2ccccc2C(F)(F)F)sc2c1CCC(=O)C2 | 70.9%
CN1c2ccccc2Sc2cc(C=C(C#N)C#N)ccc21 | 98%
COc1ccc(/C=C(/C)c2ccc3ccc(OC)cc3[o+]2)c(O)c1 | 102%
Cc1ccc(-c2cc3nc(C(Cl)Cl)nc(C)n3n2)cc1 | 108%
C=C(C)[C@@H]1CC[C@]2(COC)CC[C@]3(C)[C@H](CC[C@@H]4[C@@]5(C)CCCNC(C)(C)[C@@H]5CC[C@]43C)[C@@H]12 | 39%
CCCCCc1ccc(S(=O)(=O)Nc2cccc(-c3csc(NC(=O)CCCCCN4CCN(C)CC4)n3)c2)cc1 | 54.4%
Cc1ccc2sc3c(c2c1)OC(N)=C(C#N)C3c1ccc(Cl)cc1 (stereo not given) | 96.9%
CN(C)CCCOc1ccc2c(c1)CN(C(=O)c1cc(C(=O)N3Cc4cccc(F)c4C3)ccc1O)C2 | 101%
COc1ccc(Cn2cc3c(c2-c2cc(OC)c(OC)c(OC)c2)CCc2c(CN4CCOCC4)noc2-3)cc1 | 32.9%
CCO/C=N/C1=C(C#N)C(c2ccc(Cl)cc2)c2sc3c(CC)cccc3c2O1 (stereo not given) | 30%
N#Cc1cnc2ccc(-c3cnc(N)nc3)cc2c1N1CCc2cc(F)c(Cl)cc21 | 4.58% (active)
NS(=O)(=O)c1ccc(Nc2nc(N/N=C/c3c[nH]c4ccccc34)nc(Nc3ccccc3)n2)cc1 | 78.3%
Cn1cc(CNc2nc3ccc(OC/C(=C/F)CN)cc3o2)ccc1=O | 108%
O=C(Nc1cccc(C(F)(F)F)c1)c1cc(-c2ccc(F)cc2F)ccc1O | 7.54% (active)
COc1ccc(NC(=O)CSc2nnc(-c3ccc4nc(-c5ccc(OC)c(OC)c5)[nH]c4c3)o2)cc1OC | 101%
